From PubChem BioAssay
Sm TGR block – inhibitors of Schistosoma mansoni thioredoxin glutathione reductase; Q962Y6; purified TGR, DTNB reduction, TNB absorbance 405 nm; Potency, µM (doses to about 114 µM), usual class: inhibitors; 360,000 compounds, 3% hits; AID 485364; note: nearly all actives have a fitted effect of over 60% in size
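Kinetic colorimetric format: TGR-catalysed, NADPH-driven DTNB reduction monitored via TNB absorbance. Enzyme dispensed at 20 nM; compound exposure 15 min at room temperature before reaction start.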
AmpC detergent – blocks E. coli AmpC beta-lactamase in detergent assay; P00811; AmpC hydrolysis of nitrocefin, absorbance 480 nm, 0.01% Triton; Potency, µM (titrated, usually from 114 µM), actives largely listed as inhibitors; 370,000 compounds, 0.041% hits; note: nearly all actives have a fitted effect of over 25% in size
Target sequence (P00811 whole entry, looked up): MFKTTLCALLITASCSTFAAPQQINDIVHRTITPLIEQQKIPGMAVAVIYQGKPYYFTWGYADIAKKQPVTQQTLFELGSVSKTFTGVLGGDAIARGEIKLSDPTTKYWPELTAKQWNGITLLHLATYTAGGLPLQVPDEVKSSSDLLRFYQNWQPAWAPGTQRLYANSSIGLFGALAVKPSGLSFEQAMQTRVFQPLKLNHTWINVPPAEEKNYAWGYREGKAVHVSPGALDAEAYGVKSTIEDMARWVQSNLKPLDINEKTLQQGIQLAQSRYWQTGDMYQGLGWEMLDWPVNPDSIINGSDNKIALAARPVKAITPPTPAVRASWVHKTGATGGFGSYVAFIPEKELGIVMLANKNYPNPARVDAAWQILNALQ
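20 mM phosphate pH 7.0 + 0.01% (detergent screen) or 0.0001% Triton X-100; 5.3 nM AmpC reagent; cpd preinc 15 min RT; nitrocefin (800 uM stock) to start; A480 q20 s × 4 min; Activity was normalised to no-enzyme and no-compound control wells.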
AmpC no deterg – inhibitors of E. coli AmpC beta-lactamase without detergent; Potency, µM (highest dose often 57.1 µM), actives largely listed as inhibitors; 330,000 compounds, 0.52% hits; P00811; AmpC nitrocefin hydrolysis, absorbance 480 nm, 0.0001% Triton; AID 485341; note: nearly all actives have a fitted effect of over 20% in size
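20 mM phosphate pH 7.0 + 0.01% (detergent screen) or 0.0001% Triton X-100; 5.3 nM AmpC reagent; cpd preinc 15 min RT; nitrocefin (800 uM stock) to start; A480 q20 s × 4 min; Activity was normalised to no-enzyme and no-compound control wells.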
A number is an active result; [ ] = dose if it differs, or a comment. Only some compounds are listed: those with a hit (about 3.3% of all), similar ones and a draw of the others. Calls come from the whole dose curve; as a rule, active = well fitted curve in the direction sought with a large enough effect; inconclusive = small, poorly fitted or top-dose-only effect, or another doubt; inactive = no such curve, though single readings can be large; an effect the other way counts as inactive or inconclusive.

For CCOc1ccccc1NC(=O)c1cc2cc(C)ccc2n1C the results were Sm TGR block inactive and AmpC detergent inactive.
For COc1ccc(NC(=O)C(=O)NNC(=O)C(C)Oc2ccc(Cl)cc2Cl)cc1 (configuration not stated) the results were Sm TGR block inactive, AmpC detergent inactive and AmpC no deterg 31.6µM.
Cc1nc2sc(C(c3ccccc3)N3CC(C)OC(C)C3)c(O)n2n1 (configuration not stated) was read as Sm TGR block inactive, AmpC detergent inactive and AmpC no deterg inactive.
Screening O=C(CSc1nnnn1-c1ccc(Cl)cc1)NC(=O)Nc1ccc2c(c1)OCCO2 returned Sm TGR block inactive, AmpC detergent inconclusive and AmpC no deterg inconclusive.
Screening O=C(c1cc2ccc3cccnc3c2[nH]1)N1CCN(c2ccccc2)CC1 returned Sm TGR block inactive and AmpC detergent inactive.
Cc1ccccc1-c1noc(-c2ccc(NCc3ccco3)c([N+](=O)[O-])c2)n1 was read as Sm TGR block inactive and AmpC detergent inactive.
CCOc1ccc(-n2cc(-c3ccccc3)c3c(NCc4ccc(F)cc4)ncnc32)cc1 was read as Sm TGR block 79µM and AmpC detergent inactive.
For CCC(C)(C)n1nnnc1C(c1cc(OC)c(OC)c(OC)c1)N1CCN(c2ccccc2)CC1 (configuration not stated) the results were Sm TGR block inactive, AmpC detergent inactive and AmpC no deterg inactive.
For CCn1cnc2c(=O)oc3ccc(S(=O)(=O)Nc4ccc(OC)cc4)cc3c21 the results were Sm TGR block inactive and AmpC detergent inactive.
For O=C(CSc1nnc(-c2cnccn2)n1Cc1ccco1)Nc1ccc(Br)cc1 the results were Sm TGR block inconclusive and AmpC detergent inactive.
Screening COc1ccccc1-c1noc(-c2ccc(N3CCOCC3)c([N+](=O)[O-])c2)n1 returned Sm TGR block inactive and AmpC detergent inactive.
`O=C(Cn1c(-c2cccs2)cc2cc(Cl)ccc21)NCc1ccccc1` gave Sm TGR block inactive and AmpC detergent inactive.
`Cc1cn2c(=O)cc(COc3ccc(NC(=O)c4ccc(C(C)(C)C)cc4)cc3)nc2s1` gave Sm TGR block inactive and AmpC detergent inactive.
CCOC(=O)c1ccc(N2C(=O)CC(N3CCC(O)(c4ccc(Br)cc4)CC3)C2=O)cc1 (configuration not stated) was read as Sm TGR block 50µM, AmpC detergent inactive and AmpC no deterg inactive.
`O=C(NCc1ccccc1Cl)C1CCCN(c2nc3ccccc3n3cccc23)C1` (configuration not stated) gave Sm TGR block inactive and AmpC detergent inactive.
O=C(O)C/C(=C\c1cccc(NC(=O)c2ccccc2Cl)c1)c1nc2ccccc2s1 was read as Sm TGR block inactive, AmpC detergent inactive and AmpC no deterg 15.8µM.
For Cc1ccc(-n2nc(C(=O)Nc3ccc(Br)cc3C)c(=O)n(C)c2=O)cc1 the results were Sm TGR block inactive and AmpC detergent inactive.
Nc1ccccc1C(=O)c1ccccc1 was read as Sm TGR block inactive, AmpC detergent inconclusive and AmpC no deterg inactive.
Screening O=C(C1=C[C@@H](C2CC2)C[C@@H](OCCCCO)O1)N1CCOCC1 returned Sm TGR block 56µM, AmpC detergent inactive and AmpC no deterg inactive.
`O=C(CN1CCOCC1)c1ccc2cc[nH]c2c1` gave Sm TGR block inconclusive, AmpC detergent inactive and AmpC no deterg inactive.
COc1cc2c(cc1NC(=O)Nc1ccc(F)cc1)oc1ccccc12 was read as Sm TGR block inactive, AmpC detergent inconclusive and AmpC no deterg 14µM.
Screening Cn1cc(Br)c(NC(=O)/C=C/C(=O)O)n1 returned Sm TGR block 0.63µM, AmpC detergent inactive and AmpC no deterg inactive.
For COC(=O)C1=C(C)NC(C)=C(C(=O)OC)C1c1ccc(OC(=O)c2ccco2)cc1 the results were Sm TGR block inactive, AmpC detergent inactive and AmpC no deterg inactive.
Screening O=C(C1=C[C@@H](c2ccccc2)C[C@@H](OCCCCO)O1)N1CCOCC1 returned Sm TGR block 40µM, AmpC detergent inactive and AmpC no deterg inactive.
Screening O=C(C1=C[C@@H](c2ccccc2)C[C@@H](OCc2ccc(CO)cc2)O1)N1CCOCC1 returned Sm TGR block 45µM, AmpC detergent inactive and AmpC no deterg inactive.
`O=C(Nc1cccc(C(=O)OCc2cc(=O)n3c4c(sc3n2)CCCC4)c1)c1cccc(F)c1` gave Sm TGR block inactive and AmpC detergent inactive.
`CCOC(=O)C1CCCN(C(=O)Cn2ncc3c(C)n(Cc4ccccc4Cl)c(C)c3c2=O)C1` (configuration not stated) gave Sm TGR block inactive and AmpC detergent inactive.
`C/C(CC(=O)NC12CC3CC(CC(C3)C1)C2)=N\NC(=O)Cc1cccs1` gave Sm TGR block inactive, AmpC detergent inactive and AmpC no deterg inactive.
`ClCc1ncc(-c2ccc(Cl)cc2)o1` gave Sm TGR block 25.1µM, AmpC detergent inactive and AmpC no deterg inactive[11.4 µM].
For CC1CCN(CC(=O)N2CCc3ccccc32)CC1 the results were Sm TGR block inactive, AmpC detergent inactive and AmpC no deterg inactive.
For CCc1ccc2oc(-c3ccc(C)c(NC(=O)c4ccc(C#N)cc4F)c3)nc2c1 the results were Sm TGR block inactive and AmpC detergent inactive.
Screening Cc1nc2ccccc2nc1CN1CCN(Cc2ccc(F)c(F)c2)C(CCO)C1 (configuration not stated) returned Sm TGR block 14µM, AmpC detergent inactive and AmpC no deterg inactive.
`COc1ccc(/[N+]([O-])=C/c2ccoc2)cc1` gave Sm TGR block 5µM, AmpC detergent inactive and AmpC no deterg inactive.
COCCN1C(=O)C(CC(=O)Nc2ccccc2)SC1=Nc1ccc(OC)cc1 (configuration not stated) was read as Sm TGR block inactive, AmpC detergent inconclusive and AmpC no deterg inactive.
For CC1(C)CC(=O)C(C=NCCN2CCN(C3CC(=O)N(c4ccc(Cl)c(Cl)c4)C3=O)CC2)=C(O)C1 (configuration not stated) the results were Sm TGR block 25.1µM, AmpC detergent inactive and AmpC no deterg inactive.
For COCCC(=O)N1CCCC(C(=O)c2ccc(C(F)(F)F)cc2)C1 (configuration not stated) the results were Sm TGR block inactive, AmpC detergent inactive and AmpC no deterg inactive.
CC(=O)N1CCc2cc(C(=O)CN3CCN(C(=O)c4ccco4)CC3)ccc21 was read as Sm TGR block 14µM, AmpC detergent inactive and AmpC no deterg inactive.
COc1ccccc1N1CCN(Cc2cc(=O)n3ccsc3n2)CC1 was read as Sm TGR block inactive, AmpC detergent inactive and AmpC no deterg inactive.
Screening O=C1NC(=O)N(Cc2ccccc2Cl)C(=O)/C1=C/c1cccs1 returned Sm TGR block inactive, AmpC detergent inactive and AmpC no deterg 20µM.
`CCCN(CCC)C(=O)c1cc2c(=O)n3cccc(C)c3nc2n1C` gave Sm TGR block inconclusive and AmpC detergent inactive.
